Test results: the supplement of paper PMC10849652
About 8,800 targets were measured; listed, in parts, are those with a hit and a random draw of the rest. About 0.5% of all pairs of compound and target were hits. Unmarked numbers belong to inactive results.

How the values were obtained:
Assay in all cases: log2 fold change, soluble protein after heating vs DMSO (PISA); higher = thermal stabilisation; K562 lysate, 10 uM; active = over 0.2 and 3.5 SD of the protein, either way, in both replicates (recomputed)
erlotinib = compound: C#Cc1cccc(Nc2ncnc3cc(OCCOC)c(OCCOC)cc23)c1 [erlotinib]
Summary of the method: (§1)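 Pellets of K562 cells were dounce-homogenised in PBS pH 7.4 with 1 mM MgCl2, and the crude extract was held at 1 mg/mL protein for a 30 min treatment with 10 μM compound. Aliquots were heated for 3 min over 48°C-58°C and pooled before NP-40 was added to 0.5% at 4°C. The supernatant from 21,000xg for 90 min was quantified by TMTpro 16plex LC-MS/MS with channel sums equalised. Values are reported from duplicates as log-two fold change in thermal stability relative to solvent controls.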

[1] = compound: C1=CC(=CC=C1C2=NC3=C(N2)C=C(C=C3)C(=O)N)OC4=CC=C(C=C4)Cl
Summary of the method: as §1

[2] = compound: C1=CC2=NC=CN=C2C=C1/C=C/3\C(=O)NC(=O)S3
Summary of the method: as §1

[3] = compound: C1=CC=C(C=C1)C2=NC(=C(N2)C3=CC=NC=C3)C4=CC(=C(C=C4)Cl)O
Summary of the method: as §1

IRAK-1-4 Inhibitor I = compound: C1COCCN1CCN2C3=CC=CC=C3N=C2NC(=O)C4=CC(=CC=C4)[N+](=O)[O-] [IRAK-1-4 Inhibitor I]
Summary of the method: as §1

[4] = compound: C/C(=N\NC(=O)C1=CC(=CC=C1)S(=O)(=O)N2CCOCC2)/C3=C(C=CC(=C3)Cl)O
Summary of the method: as §1

[5] = compound: C1=CC2=C(C=CC(=C2)/C=C\3/C(=O)NC(=NCC4=CC=CS4)S3)N=C1
Summary of the method: as §1

[6] = compound: C1=CC=C2C(=C1)C3=NNC4=CC=CC(=C43)C2=O
Summary of the method: as §1

[7] = compound: C1CCN(C1)C(=O)NC2=CC=CC(=C2)NC3=NC=C(C(=N3)NCCC4=CN=CN4)Br
Summary of the method: as §1

[8] = compound: C1CN(CCC1(CC2=CC=C(C=C2)Cl)N)C3=NC=NC4=C3C=CN4
Summary of the method: as §1

Chain of UniProt Q8N196 (Q8N196 whole entry, looked up): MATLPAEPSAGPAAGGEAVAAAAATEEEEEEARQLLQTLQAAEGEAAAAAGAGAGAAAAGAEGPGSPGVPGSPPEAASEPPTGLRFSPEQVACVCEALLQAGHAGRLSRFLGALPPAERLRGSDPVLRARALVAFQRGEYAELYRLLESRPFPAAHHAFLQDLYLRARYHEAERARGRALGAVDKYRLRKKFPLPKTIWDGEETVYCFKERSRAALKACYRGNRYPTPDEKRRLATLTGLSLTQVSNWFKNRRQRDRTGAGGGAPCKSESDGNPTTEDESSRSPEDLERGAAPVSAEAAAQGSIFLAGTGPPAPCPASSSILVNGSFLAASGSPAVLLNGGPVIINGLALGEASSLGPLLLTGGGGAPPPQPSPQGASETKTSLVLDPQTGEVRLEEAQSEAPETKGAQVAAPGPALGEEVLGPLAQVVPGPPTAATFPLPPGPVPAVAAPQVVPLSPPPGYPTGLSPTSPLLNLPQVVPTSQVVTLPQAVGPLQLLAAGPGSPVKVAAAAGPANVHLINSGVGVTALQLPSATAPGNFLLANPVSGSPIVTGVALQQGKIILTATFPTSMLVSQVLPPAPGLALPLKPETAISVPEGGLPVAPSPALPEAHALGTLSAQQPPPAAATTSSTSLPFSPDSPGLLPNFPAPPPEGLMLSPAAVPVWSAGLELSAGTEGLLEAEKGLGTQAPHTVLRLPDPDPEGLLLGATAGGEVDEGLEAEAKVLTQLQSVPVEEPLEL
Chain of UniProt Q9UL54 (Q9UL54 whole entry, looked up): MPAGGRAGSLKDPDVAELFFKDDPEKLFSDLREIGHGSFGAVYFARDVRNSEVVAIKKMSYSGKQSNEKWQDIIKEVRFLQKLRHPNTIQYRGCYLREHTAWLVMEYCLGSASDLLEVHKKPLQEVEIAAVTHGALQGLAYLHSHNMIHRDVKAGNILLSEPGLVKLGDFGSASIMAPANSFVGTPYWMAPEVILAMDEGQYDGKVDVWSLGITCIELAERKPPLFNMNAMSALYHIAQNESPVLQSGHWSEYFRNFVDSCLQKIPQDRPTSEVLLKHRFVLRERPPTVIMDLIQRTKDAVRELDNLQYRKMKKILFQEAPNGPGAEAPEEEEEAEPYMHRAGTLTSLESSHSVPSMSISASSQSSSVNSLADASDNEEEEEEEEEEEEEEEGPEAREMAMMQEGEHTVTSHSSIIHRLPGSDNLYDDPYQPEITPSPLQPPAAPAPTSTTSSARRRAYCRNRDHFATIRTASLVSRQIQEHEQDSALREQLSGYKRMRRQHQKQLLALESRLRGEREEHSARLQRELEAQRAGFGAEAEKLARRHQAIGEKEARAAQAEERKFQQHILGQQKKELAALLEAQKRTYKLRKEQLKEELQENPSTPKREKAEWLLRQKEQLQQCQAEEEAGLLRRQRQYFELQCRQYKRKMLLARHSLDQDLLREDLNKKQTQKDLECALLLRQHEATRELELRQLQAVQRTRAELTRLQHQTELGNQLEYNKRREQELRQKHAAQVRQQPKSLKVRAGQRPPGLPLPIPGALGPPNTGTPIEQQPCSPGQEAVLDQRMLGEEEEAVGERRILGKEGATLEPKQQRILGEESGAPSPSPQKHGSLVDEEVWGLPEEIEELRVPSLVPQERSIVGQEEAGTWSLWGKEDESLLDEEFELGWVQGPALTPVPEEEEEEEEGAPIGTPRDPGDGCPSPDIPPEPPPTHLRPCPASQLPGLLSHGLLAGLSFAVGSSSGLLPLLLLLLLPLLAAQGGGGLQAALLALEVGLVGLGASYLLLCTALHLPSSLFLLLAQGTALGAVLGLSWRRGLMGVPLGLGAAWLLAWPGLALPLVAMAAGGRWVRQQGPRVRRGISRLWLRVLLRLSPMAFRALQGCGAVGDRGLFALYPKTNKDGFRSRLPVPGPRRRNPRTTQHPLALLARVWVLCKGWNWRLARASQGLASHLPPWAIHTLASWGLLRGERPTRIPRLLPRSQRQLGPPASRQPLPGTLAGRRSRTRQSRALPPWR
Chain of UniProt Q07617 (Q07617 whole entry, looked up): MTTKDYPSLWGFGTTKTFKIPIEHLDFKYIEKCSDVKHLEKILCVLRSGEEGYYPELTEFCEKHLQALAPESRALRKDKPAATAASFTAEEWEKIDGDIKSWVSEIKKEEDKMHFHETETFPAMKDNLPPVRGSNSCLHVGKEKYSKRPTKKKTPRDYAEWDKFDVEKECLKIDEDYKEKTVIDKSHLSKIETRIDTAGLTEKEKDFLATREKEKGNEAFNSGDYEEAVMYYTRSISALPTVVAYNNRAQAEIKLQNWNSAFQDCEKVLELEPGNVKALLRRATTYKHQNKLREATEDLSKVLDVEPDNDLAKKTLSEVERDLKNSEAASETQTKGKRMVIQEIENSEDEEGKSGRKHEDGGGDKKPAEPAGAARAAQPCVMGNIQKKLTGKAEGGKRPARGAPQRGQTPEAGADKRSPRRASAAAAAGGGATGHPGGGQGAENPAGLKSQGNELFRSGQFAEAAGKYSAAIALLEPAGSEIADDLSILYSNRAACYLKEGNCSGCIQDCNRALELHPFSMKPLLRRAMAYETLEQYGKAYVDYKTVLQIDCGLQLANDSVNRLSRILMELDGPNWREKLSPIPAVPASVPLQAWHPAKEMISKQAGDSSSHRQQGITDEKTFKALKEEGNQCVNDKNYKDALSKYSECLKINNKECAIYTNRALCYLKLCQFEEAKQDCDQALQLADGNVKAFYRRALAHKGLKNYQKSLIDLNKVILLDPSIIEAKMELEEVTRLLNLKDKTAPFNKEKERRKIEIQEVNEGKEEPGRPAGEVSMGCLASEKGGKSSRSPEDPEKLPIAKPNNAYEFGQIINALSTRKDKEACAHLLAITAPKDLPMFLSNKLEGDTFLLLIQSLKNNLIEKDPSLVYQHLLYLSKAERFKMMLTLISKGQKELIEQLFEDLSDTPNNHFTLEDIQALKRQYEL
Chain of UniProt Q13487 (Q13487 whole entry, looked up): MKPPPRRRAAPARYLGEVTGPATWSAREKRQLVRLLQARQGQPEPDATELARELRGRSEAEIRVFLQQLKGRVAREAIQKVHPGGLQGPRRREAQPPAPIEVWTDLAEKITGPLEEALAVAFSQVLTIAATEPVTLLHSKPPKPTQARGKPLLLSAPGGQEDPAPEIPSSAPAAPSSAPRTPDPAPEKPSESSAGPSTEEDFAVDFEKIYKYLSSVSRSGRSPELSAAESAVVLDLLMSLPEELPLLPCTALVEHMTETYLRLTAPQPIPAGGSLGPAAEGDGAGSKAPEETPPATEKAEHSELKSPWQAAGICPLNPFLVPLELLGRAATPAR
Chain of UniProt Q9Y2D2 (Q9Y2D2 whole entry, looked up): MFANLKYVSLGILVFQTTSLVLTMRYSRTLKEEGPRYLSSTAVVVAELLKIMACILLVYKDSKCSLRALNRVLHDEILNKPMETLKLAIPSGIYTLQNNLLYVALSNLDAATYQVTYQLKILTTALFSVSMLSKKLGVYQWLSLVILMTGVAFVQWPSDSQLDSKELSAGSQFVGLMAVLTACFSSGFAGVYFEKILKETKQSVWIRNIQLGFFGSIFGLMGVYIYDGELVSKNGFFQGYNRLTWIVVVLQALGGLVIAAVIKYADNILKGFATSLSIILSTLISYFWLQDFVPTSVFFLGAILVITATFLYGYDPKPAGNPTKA
Chain of UniProt Q96BI1 (Q96BI1 whole entry, looked up): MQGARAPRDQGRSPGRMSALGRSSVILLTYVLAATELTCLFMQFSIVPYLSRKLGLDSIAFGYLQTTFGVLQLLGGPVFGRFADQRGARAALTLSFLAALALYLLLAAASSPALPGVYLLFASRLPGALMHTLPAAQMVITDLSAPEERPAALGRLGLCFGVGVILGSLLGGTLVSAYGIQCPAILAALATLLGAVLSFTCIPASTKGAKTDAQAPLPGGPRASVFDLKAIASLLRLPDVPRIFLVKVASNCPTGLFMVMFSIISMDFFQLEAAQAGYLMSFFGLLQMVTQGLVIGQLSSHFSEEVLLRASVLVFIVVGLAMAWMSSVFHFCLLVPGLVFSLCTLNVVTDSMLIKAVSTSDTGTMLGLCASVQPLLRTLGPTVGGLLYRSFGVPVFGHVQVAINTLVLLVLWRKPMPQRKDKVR
Chain of UniProt Q96CQ1 (Q96CQ1 whole entry, looked up): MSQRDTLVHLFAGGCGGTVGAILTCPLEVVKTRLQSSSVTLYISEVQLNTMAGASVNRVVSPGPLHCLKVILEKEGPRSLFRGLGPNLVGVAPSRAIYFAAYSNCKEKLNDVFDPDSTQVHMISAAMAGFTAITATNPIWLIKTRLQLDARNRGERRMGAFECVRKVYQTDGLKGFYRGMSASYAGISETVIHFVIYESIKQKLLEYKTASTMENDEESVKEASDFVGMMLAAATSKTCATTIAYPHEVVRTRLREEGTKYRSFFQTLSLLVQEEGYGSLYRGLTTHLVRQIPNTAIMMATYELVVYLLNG
Chain of UniProt Q15506 (Q15506 whole entry, looked up): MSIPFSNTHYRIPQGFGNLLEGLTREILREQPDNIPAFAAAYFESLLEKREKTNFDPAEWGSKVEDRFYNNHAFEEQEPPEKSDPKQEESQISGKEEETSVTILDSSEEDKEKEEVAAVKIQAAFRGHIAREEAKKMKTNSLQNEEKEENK

Target | log2 fold change (erlotinib) | log2 fold change [1] | log2 fold change [2] | log2 fold change [3] | log2 fold change (IRAK-1-4 Inhibitor I) | log2 fold change [4] | log2 fold change [5] | log2 fold change [6] | log2 fold change [7] | log2 fold change [8]
SIX5 (UniProt Q8N196) | -0.062 | -0.05 | -0.046 | -0.034 | -0.141 |  |  |  |  | 
SLC22A18 (UniProt Q96BI1) | -0.008 | -0.018 | -0.147 |  |  | 0.043 | 0.049 | -0.03 | -0.062 | 0.004
SLCO4A1 (UniProt Q96BD0) |  |  | 0.08 |  |  |  |  |  |  | 
SNAPC2 (UniProt Q13487) | 0.131 | 0.022 | -0.21 | 0.087 | -0.166 |  |  |  |  | 
SPAG1 (UniProt Q07617) |  |  | 1.01 (active) | -0.034 | 0.042 | -0.045 | -0.089 | -0.063 |  | 
SLC35A3 isoform 2 (UniProt Q9Y2D2) | -0.036 | 0.077 |  | -0.166 | 0.164 | 0.057 | 0.001 | -0.006 | -0.036 | -0.002
SPA17 (UniProt Q15506) |  |  | -0.033 | -0.018 | 0 | -0.047 | 0.01 | -0.106 | -0.076 | -0.029
SLC25A36 (UniProt Q96CQ1) | -0.021 | 0.08 |  | 0.041 | 0.038 | 0.024 | -0.129 | 0.027 | -0.027 | -0.026
TAOK2 (UniProt Q9UL54) |  |  | 0.072 | -0.031 | 0.072 | 0.006 | -0.034 | 0.729 (active) | 0.038 | 0.058
